Data taken from the supplement of paper PMC8728848.
Many of the other results were omitted from the sample, so the strongest signals are more common in it than they were.

What was measured:
Test in all cases: glycan array binding signal (z-score within array); higher = stronger binding
Settings in all cases: glycan notation: IUPAC condensed, linker removed
GlcA(b1-3)Gal = molecular target: GlcA(b1-3)Gal
In short: (§1)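 Glycan array binding is given as a within-array Z-score, which can be read as non-binding when negative. The arrays, 3228 of them, came from the Consortium for Functional Glycomics database and were retained only where the protein sequence was available. Z-scores were averaged across arrays of the same protein sequence at different concentrations or buffers and across linkers.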

[1] = molecular target: GlcA3S(b1-3)Gal(b1-4)GlcNAc(b1-2)Man
In short: as §1

[2] = molecular target: GlcNAc(a1-4)Gal(b1-4)GalNAc
In short: as §1

[3] = molecular target: GlcNAc(a1-4)Gal(b1-4)GlcNAc(b1-3)Gal(b1-4)[Fuc(a1-3)]GlcNAc(b1-3)Gal(b1-4)[Fuc(a1-3)]GlcNAc
In short: as §1

[4] = molecular target: GlcNAc(b1-2)[GlcNAc(b1-4)]Man(a1-3)[GlcNAc(b1-4)][GlcNAc(b1-2)[GlcNAc(b1-6)]Man(a1-6)]Man(b1-4)GlcNAc(b1-4)[Fuc(a1-6)]GlcNAc
In short: as §1

GlcNAc(b1-3)Fuc = molecular target: GlcNAc(b1-3)Fuc
In short: as §1

[5] = molecular target: GlcNAc(b1-3)Gal(b1-4)GlcNAc(b1-2)[GlcNAc(b1-3)Gal(b1-4)GlcNAc(b1-6)]Man(a1-6)[GlcNAc(b1-3)Gal(b1-4)GlcNAc(b1-2)Man(a1-3)]Man(b1-4)GlcNAc(b1-4)GlcNAc
In short: as §1

[6] = molecular target: GlcNAc(b1-3)Gal(b1-4)GlcNAc(b1-3)[GlcNAc(b1-3)Gal(b1-4)GlcNAc(b1-3)]GalNAc
In short: as §1

Man(a1-2)Man(a1-3)Man = molecular target: Man(a1-2)Man(a1-3)Man
In short: as §1

Neu5Ac(a2-3)Gal = molecular target: Neu5Ac(a2-3)Gal
In short: as §1

[7] = molecular target: Neu5Ac(a2-3)Gal(b1-3)GalNAc(b1-4)[Neu5Ac(a2-3)]Gal(b1-4)Glc
In short: as §1

[8] = molecular target: Neu5Ac(a2-3)Gal(b1-3)GalNAc(b1-4)[Neu5Ac(a2-8)Neu5Ac(a2-3)]Gal(b1-4)Glc
In short: as §1

[9] = molecular target: Neu5Ac(a2-3)Gal(b1-3)[Neu5Ac(a2-6)]GlcNAc(b1-3)[Fuc(a1-3)[Gal(b1-4)]GlcNAc(b1-6)]Gal(b1-4)Glc
In short: as §1

[10] = molecular target: Neu5Ac(a2-3)Gal(b1-3)]Neu5Ac(a2-3)Gal(b1-4)]GlcNAc
In short: as §1

[11] = molecular target: Neu5Ac(a2-3)Gal(b1-4)GlcNAc(b1-2)Man(a1-3)[GlcNAc(b1-4)][Neu5Ac(a2-3)Gal(b1-4)GlcNAc(b1-2)Man(a1-6)]Man(b1-4)GlcNAc(b1-4)GlcNAc
In short: as §1

[12] = molecular target: Neu5Ac(a2-3)Gal(b1-4)GlcNAc(b1-3)[Neu5Ac(a2-3)Gal(b1-4)GlcNAc(b1-6)]GalNAc
In short: as §1

[13] = molecular target: Neu5Ac(a2-3)Gal(b1-4)[Fuc(a1-3)]GlcNAc(b1-3)Gal(b1-4)GlcNAc
In short: as §1

[14] = molecular target: Neu5Ac(a2-3)Gal(b1-4)[Fuc(a1-3)]GlcNAc(b1-6)[Neu5Ac(a2-3)Gal(b1-3)]GalNAc
In short: as §1

Neu5Ac(a2-6)Gal(b1-4)Glc = molecular target: Neu5Ac(a2-6)Gal(b1-4)Glc
In short: as §1

[15] = molecular target: Neu5Ac(a2-6)Gal(b1-4)GlcNAc(b1-2)Man
In short: as §1

[16] = molecular target: Neu5Ac(a2-6)Gal(b1-4)GlcNAc(b1-2)Man(a1-6)[GlcNAc(b1-2)Man(a1-3)]Man(b1-4)GlcNAc(b1-4)GlcNAc
In short: as §1

[17] = molecular target: Neu5Ac(a2-6)Gal(b1-4)GlcNAc(b1-3)Gal(b1-4)GlcNAc
In short: as §1

[18] = molecular target: Neu5Ac(a2-6)Gal(b1-4)GlcNAc(b1-3)Gal(b1-4)GlcNAc(b1-3)[Neu5Ac(a2-6)Gal(b1-4)GlcNAc(b1-3)Gal(b1-4)GlcNAc(b1-6)]GalNAc
In short: as §1

[19] = molecular target: Neu5Ac(a2-6)Gal(b1-4)GlcNAc(b1-3)[Neu5Ac(a2-6)Gal(b1-4)GlcNAc(b1-6)]GalNAc
In short: as §1

[20] = molecular target: Neu5Ac(a2-6)Gal(b1-4)GlcNAc(b1-6)[Gal(b1-3)GlcNAc(b1-3)]Gal(b1-4)Glc
In short: as §1

[21] = molecular target: Neu5Ac(a2-6)Gal(b1-4)GlcNAc(b1-6)[Gal(b1-3)]GalNAc
In short: as §1

[22] = molecular target: Neu5Ac(a2-8)Neu5Ac(a2-8)Neu5Ac(a2-3)[Gal(b1-3)GalNAc(b1-4)]Gal(b1-4)Glc
In short: as §1

B1: PX14343E-bfa-545-24-545 (Bacteroides fragilis) (protein)
chain: LDRYPQEELSDGSFWKTPDDANKVVSDLYGYLSTWDQDNDINSDNATMGIKWAAGNVSKGIYDPADQGWSGDYANVRQCNLILSKIDEIPDYPEADKTKALGQVYFFRAYIYFNLIRSFGDVPYIDKPLDLKDMEGITRMPRAEVYEKIMADFDKAIAALPTEWGASDYGRVTKGAAMAMKARAALYYGNWDTAATEAKNVMDLGLYELYDKDNTGKYAELFWEKADGCDEFILVTQFNYPDKTHYLMGWECFPTKGWGGMNPTQSLVDAFEDSEGAPISKSKIYDPTDPFKNRDPRLEVDILHDGEEMYGVTIKVAPLASSGSTGINQHNDATETGYYGQKWLDPSLDPLSDGWNMGKDWVHIRYAEVLLTYAEAKNELQGLDPEAFDAVNQVRRRVGMPELQNTDPSKPTYCATQDDLRQRIRNEWRVEFCLEGGKRMWDIRRWGIAKDVLNAPFEGLKYKIVDNPNDPDKKVDGGKMCILYQGDPIILSGSRYSDNNYLFPVPQSEIDLNPALTQNPGY
With B1 the “glycan array binding signal (z-score)” value (GlcA(b1-3)Gal) was -0.027, the “glycan array binding signal (z-score)” value [1] was -0.441 and the “glycan array binding signal (z-score)” value [2] was 0.655. The “glycan array binding signal (z-score)” value [3] was 8.96, the “glycan array binding signal (z-score)” value [4] was -0.534 and the “glycan array binding signal (z-score)” value (GlcNAc(b1-3)Fuc) was -0.635. The “glycan array binding signal (z-score)” value [5] was 0.412, the “glycan array binding signal (z-score)” value [6] was -0.23 and the “glycan array binding signal (z-score)” value (Man(a1-2)Man(a1-3)Man) was -0.688. For the same binder, the “glycan array binding signal (z-score)” value (Neu5Ac(a2-3)Gal) was -0.082, the “glycan array binding signal (z-score)” value [7] was -0.236 and the “glycan array binding signal (z-score)” value [8] was -0.153. The “glycan array binding signal (z-score)” value [9] was 0.395, the “glycan array binding signal (z-score)” value [10] was -1.08 and the “glycan array binding signal (z-score)” value [11] was 0.058. The “glycan array binding signal (z-score)” value [12] was -0.912, the “glycan array binding signal (z-score)” value [13] was -0.873 and the “glycan array binding signal (z-score)” value [14] was 0.423. The “glycan array binding signal (z-score)” value (Neu5Ac(a2-6)Gal(b1-4)Glc) was -0.096, the “glycan array binding signal (z-score)” value [15] was -0.34 and the “glycan array binding signal (z-score)” value [16] was 0.074. The “glycan array binding signal (z-score)” value [17] was -0.139, the “glycan array binding signal (z-score)” value [18] was 2.92 and the “glycan array binding signal (z-score)” value [19] was 2.89. The “glycan array binding signal (z-score)” value [20] was -0.484, the “glycan array binding signal (z-score)” value [21] was -0.085 and the “glycan array binding signal (z-score)” value [22] was -0.399.
